We go through 37 compounds from PubChem BioAssay (NCI).

About 83,000 compounds went through this panel and 20% of them were active in at least one assay; those are over-represented in the sample as a whole.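 48-hour exposure, single concentration, 96-well plates; percent growth endpoint where 0 means no net growth. Active: below 10.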 A number with no mark means an inactive call. Calls of active or inactive are those of the source.

The assay relates to HCC-2998 colon. Briefly: NCI-60 one-dose screen, 48 h (100 = growth as untreated, 0 = no growth, -100 = all killed). The note with it: 10 µM unless noted.
As to `O=C(NCCCNc1nccc(-n2ccc3cccnc32)n1)c1c(F)cccc1F`, the growth is 104%.

Turning to `COc1ccc(C(=O)c2cc(OC)c3c(c2)OCO3)cc1O`, the growth was 16.2%.

In the case of `Cc1cc(C(C)(C)C)ccc1S`, the growth was 112%.

As to `Cn1cnc2c(N3CCN(C(=O)OCc4ccc5c(Cl)cc(Cl)c(O)c5n4)CC3)nc(Cl)nc21`, the growth is 94.1%.

For the compound `Fc1ccccc1-c1nc(-c2nc3cc(Cl)c(Cl)cc3[nH]2)c2ccccn12`, the growth was 96.2%.

Take `C1=Cc2ccccc2N(c2nnc(-c3ccccc3)o2)c2ccccc21`: the growth was 121%.

Consider `COc1cc(C2CC(c3ccc4c(c3)OCO4)=NN2C=O)cc(OC)c1OC` (configuration not stated), for which the growth is 64.2%.

Take `COc1ccc(/C=C2/C(=O)NC(SCC(=O)N3CCN(c4cc5c(cc4F)c(=O)c(C(=O)O)cn5C4CC4)CC3)=NC2N)cc1OC` (configuration not stated): the growth was 99.7%.

With `COc1cc(C2CC(c3ccc4c(c3)OCO4)=NN2C(C)=O)cc(OC)c1OC` (configuration not stated), the growth is 47.8%.

As to `COc1cc(NCCCCCN)c2ncccc2c1`, the growth was 125%.

With `C=C1CCC2C(C)(CO)C(O)CCC2(C)C1C/C=C1/C(=O)OCC1Oc1ccccc1C` (configuration not stated), the growth was 125%.

In the case of `CCCCCCCCCCCCCCCCNC(=O)OC(C)C`, the growth is 57.1%.

For `O=C(/C=C/c1cc(-c2ccc3c(c2)OCO3)n[nH]1)c1ccc2c(c1)OCO2`, the growth is 106%.

Take `c1cc(C2=N[C@@H]3c4ccccc4C[C@@H]3O2)nc(C2=N[C@@H]3c4ccccc4C[C@@H]3O2)c1`: the growth is 104%.

For the compound `COc1ccccc1CNCCCN1C(=O)c2ccc3c4c(ccc(c24)C1=O)C(=O)N(CCCNCCCCNCCCN)C3=O`, the growth was -39% (active).

As to `NC(=N\N=C/c1ccc(O)cc1)/C(N)=N\N=C/c1ccc(O)cc1`, the growth is 51%.

Turning to `COc1ccc(-c2c(N)n[nH]c2-c2cc(OC)c3c(c2)OCCO3)cc1`, the growth was 75%.

Turning to `C=C1CCC2C(C)(CO)C(O)CCC2(C)C1C/C=C1/C(=O)OCC1O/C=C/c1ccccc1` (configuration not stated), the growth was 101%.

For `CC(C)(C)n1cc(-c2ccnc(NCCNS(=O)(=O)c3ccc(F)cc3)c2)c(-c2cccc(O)c2)n1`, the growth was 31.2%.

In the case of `COc1ccc2c(c1)OC1=C(C(=O)OC1)C2c1cc(OC)c2c(c1)OCO2` (configuration not stated), the growth is 14.9%.

As to `CC(C)OC(=O)N1CCOCC1`, the growth was 104%.

As to `CC12CCC3C4(C)COC(c5ccccc5Cl)OC4CCC3(C)C1CC(C1=CCOC1=O)O2` (configuration not stated), the growth is 77.4%.

Take `CCCOC(=O)n1cccc1`: the growth is 104%.

Consider `O=S(=O)(NCCCNc1nccc(-n2ccc3cccnc32)n1)c1cccc(C(F)(F)F)c1`, for which the growth is 119%.

Consider `Cc1ccc(S(=O)(=O)NCCNc2cc(-c3cn(C(C)(C)C)nc3-c3cccc(O)c3)ccn2)cc1`, for which the growth was 43%.

As to `Cc1ccc(S(=O)(=O)NCCCNc2cc(-c3cn(C(C)(C)C)nc3-c3cccc(O)c3)ccn2)cc1`, the growth is 50.3%.

Turning to `C=C1CCC2C(C)(CO)C(O)CCC2(C)C1CC(NCc1ccccc1)C1=CCOC1=O` (configuration not stated), the growth is 108%.

`COc1cc(Nc2ncccc2C(=O)NCc2cn(Cc3cccc(Oc4ccccc4)c3)nn2)cc(OC)c1`: the growth is 55%.

`CC12CCC3C4(C)COC(c5ccco5)OC4CCC3(C)C1CC(C1=CCOC1=O)O2` (configuration not stated): the growth was 105%.

As for `C=C1CCC2C3(C)COC(C)(C)OC3CCC2(C)C1C/C=C1/C(=O)OCC1Oc1ccccc1OC` (configuration not stated), the growth was 122%.

In the case of `O=C(/C=C/c1ccccc1)c1cccc(O)c1`, the growth was 102%.

Regarding `CC(C)(C)n1cc(-c2ccnc(NCCCNS(=O)(=O)c3ccc(F)cc3)c2)c(-c2cccc(O)c2)n1`, the growth was 9.22% (active).

For `COc1cc(C2C3=C(COC3=O)Nc3cc4c(cc32)OCO4)cc2c1OCO2` (configuration not stated), the growth is 8.39% (active).

Consider `O=C(NCCNc1nccc(-n2ccc3cccnc32)n1)c1ccc(C(F)(F)F)cc1`, for which the growth was 120%.

With `COc1cc(C2C3=C(COC3=O)Nc3cc4c(cc32)CCC4)cc2c1OCO2` (configuration not stated), the growth is 8.29% (active).

With `COc1ccc(-c2ccc(C)n2-c2ccc(-c3nc4cc(Cl)ccc4s3)cc2)cc1`, the growth was 92.3%.

Consider `CC12CCCC(CC(=O)c3[nH]c4ccccc4c31)C2` (configuration not stated), for which the growth is 43.5%.
